Holding throughout (assay): NCI-60 one-dose screen, 48 h (100 = growth as untreated, 0 = no growth, -100 = all killed)
One experiment concerns NCI-H226 lung. The settings on record: 10 µM.
A further experiment relates to NCI-H322M lung. The settings on record: 10 µM.
Another experiment has as its system HOP-62 NSCLC. The settings on record: 10 µM.
For another experiment, the system named is NCI-H460 lung. The settings on record: 10 µM.
For the next experiment, the system named is A549/ATCC NSCLC. The settings on record: 10 µM.
For the next experiment, the system named is 786-0 renal. The settings on record: 10 µM.
A further experiment relates to DU-145 prostate. The settings on record: 10 µM.
In a further experiment the test system is SF-268 CNS. The settings on record: 10 µM.
The subject of the next experiment is SF-295 CNS. The settings on record: 10 µM.
Another experiment relates to SF-539 CNS. The settings on record: 10 µM.
The subject of the next experiment is HCT-15 colon. The settings on record: 10 µM.
A further experiment relates to HT29 colon. The settings on record: 10 µM.
In a further experiment the test system is SNB-75 CNS. The settings on record: 10 µM.
The subject of another experiment is SNB-19 CNS. The settings on record: 10 µM.
Another experiment concerns PC-3 prostate. The settings on record: 10 µM.
The subject of the next experiment is EKVX NSCLC. The settings on record: 10 µM.
Another experiment relates to UO-31 renal. The settings on record: 10 µM.
Another experiment concerns ACHN renal. The settings on record: 10 µM.
The next experiment concerns MOLT-4 leukemia. The settings on record: 10 µM.
The next experiment concerns HL-60(TB) leukemia. The settings on record: 10 µM unless noted.

“And” between values parts separate entries of the source, which are not always exact repeats. Equal entries are not always repeated. Compounds without any hit were thinned out: in the full panel of roughly 83,000, 20% have a hit.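 Single-concentration screen, 48 h exposure, 96-well plates. Endpoint: percent growth. Below 10 = active.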 Values without a mark were called inactive. The source made the active and inactive calls.

With `CC1=C[C@H]2O[C@@H]3C[C@@H](O)[C@](C)([C@@]2(C)CC1)[C@@]31CO1`, the growth in the experiment with NCI-H226 lung was 29.9%; with NCI-H322M lung, 24.9%; in the experiment with HOP-62 NSCLC, 15.7%; in the experiment with NCI-H460 lung, 13.2%; with A549/ATCC NSCLC, 16.2%; with 786-0 renal it was 24.1%. The growth was 19.4% in the experiment with DU-145 prostate; 29.3% in the experiment on SF-268 CNS; 27.2% in the experiment with SF-295 CNS; 23.9% in the experiment on SF-539 CNS; 20.8% with HCT-15 colon; 11.4% in the experiment with HT29 colon. In addition, the growth in the experiment with SNB-75 CNS was 28.7%; in the experiment on SNB-19 CNS it was 18.9%; in the experiment with PC-3 prostate, 31.5%; with EKVX NSCLC it was 38.3%; in the experiment with UO-31 renal, 16.7%; in the experiment on ACHN renal it was 22.2%. Also, in the experiment with MOLT-4 leukemia, the growth is 9.97% (active).

`COc1cc2c(O[C@@H]3OC[C@H](OC(C)=O)[C@H](OC(C)=O)[C@H]3O)c3c(c(-c4ccc5c(c4)OCO5)c2cc1OC)C(=O)OC3`: the growth in the experiment on NCI-H226 lung is 2.53% (active); in the experiment on NCI-H322M lung, 61.5%; with HOP-62 NSCLC it was 36.9%; in the experiment on NCI-H460 lung, 10.7%; with A549/ATCC NSCLC it was 12.4%; in the experiment on 786-0 renal it was 20%. The growth is 43% with DU-145 prostate; 42.4% in the experiment with SF-268 CNS; -43% (active) in the experiment with SF-295 CNS; 25.6% in the experiment on SF-539 CNS; 1.41% (active) with HCT-15 colon; 9% (active) in the experiment on HT29 colon. In addition, the growth in the experiment on SNB-75 CNS is 6.09% (active); with SNB-19 CNS it was 58.7%; in the experiment on PC-3 prostate, 26.5%; in the experiment with EKVX NSCLC it was 39.5%; with UO-31 renal, 50%; in the experiment with ACHN renal, 29%. In addition, the growth in the experiment with HL-60(TB) leukemia is 26%; in the experiment with MOLT-4 leukemia it was 13.7%.

On to `CN(CCF)/N=N/c1nc[nH]c1C(N)=O`, for which the growth with NCI-H226 lung was 47.6%; in the experiment with NCI-H322M lung, 60%; in the experiment on HOP-62 NSCLC it was 26.5%; with NCI-H460 lung, 38.6%; with A549/ATCC NSCLC, 98.8%; in the experiment on 786-0 renal, 41.8%. Besides, the growth in the experiment with DU-145 prostate was 24.6%; in the experiment on SF-268 CNS, 36.8%; with SF-295 CNS it was 19.9%; in the experiment on SF-539 CNS, 38.5%; with HCT-15 colon it was 57.6%; with HT29 colon, 42%. The growth in the experiment with SNB-75 CNS is 31.4%; in the experiment on SNB-19 CNS it was 98.8%; with PC-3 prostate, 55.1%; in the experiment on EKVX NSCLC, 75.9%; with UO-31 renal, 21.1%; in the experiment on ACHN renal it was 36.6%. In addition, the growth is 21.6% with HL-60(TB) leukemia and 18.7% in the experiment on MOLT-4 leukemia.

Turning to `CCCCCCCCCC(=O)N[C@@](C)(CC)C(=O)N1CCC[C@H]1C(=O)N[C@@H](CC(C)C)C(=O)N[C@@](C)(CC)C(=O)N[C@@H](CCC(N)=O)C(=O)N[C@H](CCC(N)=O)C(=O)NC(C)(C)C(=O)NC(C)(C)C(=O)N[C@@H](CCC(N)=O)C(=O)N[C@H](CC(C)C)C(=O)N[C@H](CO)CC(C)C`, the growth is -71.9% (active) and -72.7% (active) with NCI-H226 lung; -94.9% (active) and -60.9% (active) in the experiment with NCI-H322M lung; -74.3% (active) and -67.3% (active) with HOP-62 NSCLC; -77.3% (active) and -76.8% (active) with NCI-H460 lung; -48.6% (active) and -38% (active) in the experiment with A549/ATCC NSCLC; -78.5% (active) and -80.4% (active) in the experiment on 786-0 renal. The growth is -99.1% (active) and -81.9% (active) in the experiment with DU-145 prostate; -80.5% (active) and -64.9% (active) in the experiment on SF-268 CNS; -91.7% (active) and -90.9% (active) in the experiment with SF-295 CNS; -97.2% (active) and -100% (active) in the experiment on SF-539 CNS; -77.8% (active) and -78.1% (active) in the experiment with HCT-15 colon; -40.3% (active) and -67.2% (active) with HT29 colon. The growth in the experiment with SNB-75 CNS is -90.8% (active) and -96.3% (active); with SNB-19 CNS, -93.9% (active) and -99.6% (active); in the experiment on PC-3 prostate it was -87.2% (active) and -63.7% (active); with EKVX NSCLC, -86.7% (active) and -89.1% (active); with UO-31 renal it was -96.4% (active) and -89.3% (active); in the experiment on ACHN renal, -93% (active) and -98.4% (active). In addition, the growth with HL-60(TB) leukemia is -61.8% (active) and -23.6% (active); with MOLT-4 leukemia it was -50.5% (active) and -25.3% (active).

Take `COc1cc2c(cc1OC)[C@@H]1N(CC2)C(=O)c2ccccc2[C@@]1(C)C(=O)O`: the growth is 111% in the experiment on NCI-H226 lung; 102% with NCI-H322M lung; 108% with HOP-62 NSCLC; 109% in the experiment on NCI-H460 lung; 111% in the experiment on A549/ATCC NSCLC; 99.9% in the experiment with 786-0 renal. The growth in the experiment with DU-145 prostate was 110%; with SF-268 CNS, 110%; in the experiment with SF-295 CNS it was 101%; in the experiment with SF-539 CNS it was 105%; in the experiment on HCT-15 colon, 101%; in the experiment on HT29 colon, 107%. Besides, the growth in the experiment on SNB-75 CNS is 108%; in the experiment on SNB-19 CNS it was 98.4%; with PC-3 prostate, 104%; with EKVX NSCLC, 103%; with UO-31 renal it was 97.3%; in the experiment on ACHN renal, 110%. Further, the growth with HL-60(TB) leukemia was 104%; in the experiment on MOLT-4 leukemia, 108%.

Turning to `CC(=O)O[C@@H]1[C@@H]2O[C@H]2[C@@](C)(O)C(=O)[C@@H](C)C/C=C/[C@H]2[C@@H]3O[C@]3(C)[C@@H](C)C3[C@H](Cc4ccccc4)NC(=O)[C@@]312` (some centres undefined), the growth in the experiment on NCI-H226 lung was 65.7%; with NCI-H322M lung, 92.5%; in the experiment with HOP-62 NSCLC, 5.72% (active); in the experiment with NCI-H460 lung, 28.5%; in the experiment on A549/ATCC NSCLC it was 25.1%; with 786-0 renal, 24.3%. The growth in the experiment on DU-145 prostate is 50.2%; in the experiment with SF-268 CNS, 26.5%; with SF-295 CNS, 65.4%; in the experiment on SF-539 CNS, 51.5%; with HCT-15 colon it was 54.1%; with HT29 colon it was 36.3%. Also, the growth in the experiment on SNB-75 CNS was -12.9% (active); in the experiment on SNB-19 CNS it was 55.1%; in the experiment on PC-3 prostate, 72.3%; in the experiment on EKVX NSCLC, 39.1%; with UO-31 renal it was 24.8%; in the experiment on ACHN renal, 40.4%. Further, the growth in the experiment with HL-60(TB) leukemia is 58.2%; in the experiment with MOLT-4 leukemia, 67.9%.

These data come from PubChem BioAssay (NCI).
